Measurements from article PMC5540273 (PLoS ONE, 2017).

system: TYK2(JH2domain-pseudokinase); conditions: concentration: 1 μM,replicates: in singlicate; n = 1
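Note: KINOMEscan kinase panel screen.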

Q: With `CS(=O)(=O)Nc1ccc(-c2ccnc3[nH]ccc23)cc1` [GSK993273] as the molecule, how does the “%Inh” value read?
A: 24%

Q: Which “%Inh” value does the source give for `O=C(NCC1CC1)c1ccc(-c2cc(C(=O)NC3CC3)ccc2F)cc1` [GW810445] here?
A: 2%

Q: With `Cc1cccc2c(-c3ccncc3)c(-c3ccc(F)cc3)nn12.Cl` [GW461487] as the molecule, how does the “%Inh” value read?
A: 0%

Q: How did the “%Inh” value turn out when `Cn1ccc2ncnc(Oc3ccc(NC(=O)Nc4cnn(C(C)(C)C)c4)c(Cl)c3)c21` was run?
A: 3%

Q: How did the “%Inh” value turn out when `Cn1cc(-c2cccc3c(N)c(C(N)=O)nnc23)cn1` was run?
A: 80%

Q: With `C[C@@H]1CCN(C(=O)N2CCCC2)C[C@@H]1N(C)c1ncnc2[nH]ccc12` as the molecule, how does the “%Inh” value read?
A: 0%

Q: For `Cl.Nc1n[nH]c2cc(-c3ccccn3)ccc12` [GSK2189892], which “%Inh” value is on record?
A: 0%

Q: For `Cl.c1ccc(Oc2ccc(Nc3ccnc4cc(-c5ccc(CN6CCNCC6)o5)ccc34)cc2)nc1` [GW567142], which “%Inh” value is on record?
A: 10%

Q: `CCNCC(Cc1ccccc1)NC(=O)c1cc(Br)c(-c2ccnc3[nH]ccc23)s1.Cl.Cl` (centres unmarked) [GSK1383280] was tested. Which “%Inh” value did it give?
A: 10%

Q: How did the “%Inh” value turn out when `Cc1ccc(Nc2ccnc(Nc3ccc4c(c3)CS(=O)(=O)C4)n2)cc1O.Cl` [GW579362] was run?
A: 99.5%

Q: How did the “%Inh” value turn out when `COc1cccc(C2=C(Nc3cccc(Cl)c3)C(=O)NC2=O)c1` [SB-341556] was run?
A: 46%

Q: With `CCN1CCN(CCCC(=O)Nc2n[nH]c3nc(-c4ccc(O)cc4)c(Br)cc23)CC1` [SB-731579] as the molecule, how does the “%Inh” value read?
A: 0%

Q: For `CSc1nccc(-c2c(-c3ccc(F)cc3)ncn2CCCN2CCOCC2)n1.Cl` [SB-217146], which “%Inh” value is on record?
A: 22%

Q: With `COc1cc2nccc(Nc3ccc(Oc4ccccc4)cc3)c2cc1OC.Cl` [GI261656] as the molecule, how does the “%Inh” value read?
A: 12%

Q: Which “%Inh” value does the source give for `CS(=O)c1ccc(-c2coc3ccc(-c4n[nH]c(=O)o4)cc23)cc1` (centres unmarked) here?
A: 47%

Q: How did the “%Inh” value turn out when `Cn1ccc2ncnc(Oc3ccc(NC(=O)Nc4ccnc(C(F)(F)F)c4)c(Cl)c3)c21` was run?
A: 0%

Q: Which “%Inh” value does the source give for `CN1CCN(CCCNc2nccc(-c3c(-c4ccc(F)cc4)nn4cc(C(N)=O)ccc34)n2)CC1` [GW622475] here?
A: 40%

Q: Which “%Inh” value does the source give for `O=C(NOCC1CC1)c1cc(Br)c(F)c(F)c1Nc1ccc(I)cc1Cl` here?
A: 0%

Q: With `COc1cccc(CNC(=O)NC2CCN(c3ccnc(Nc4cc(OC)c(OC)c(OC)c4)n3)C2)c1` (centres unmarked) [GSK1379765] as the molecule, how does the “%Inh” value read?
A: 43%

Q: How did the “%Inh” value turn out when `COc1cc(Nc2nccc(N3CCC(NC(=O)c4cccc(C#N)c4)C3)n2)cc(OC)c1OC` (centres unmarked) [GSK1379751] was run?
A: 55%

Q: Which “%Inh” value does the source give for `COC(=O)c1cccc(NC(=O)NC2CCN(c3ccnc(NCc4ccc(F)cc4)n3)CC2)c1` [GSK1379860] here?
A: 5%

Q: How did the “%Inh” value turn out when `Cn1ccc2ncnc(Oc3ccc(NC(=O)Nc4cc(C(C)(C)C)on4)c(Cl)c3)c21` was run?
A: 26%

Q: `O=C1NCCc2[nH]c(-c3ccncc3)cc21` was tested. Which “%Inh” value did it give?
A: 41%

Q: With `Nc1nccc(-c2ccc3c(N)n[nH]c3c2)n1` [GSK1034945] as the molecule, how does the “%Inh” value read?
A: 52%

Q: With `CC(=O)Nc1ccc(-c2cc3ncnc(SCC(=O)O)c3s2)cc1` as the molecule, how does the “%Inh” value read?
A: 0%

Q: For `NC(=O)c1ccc(-c2cc3ncnc(SCC(=O)O)c3s2)cc1`, which “%Inh” value is on record?
A: 42%

Q: Which “%Inh” value does the source give for `Cc1cccc(-c2nc(Nc3ccncc3)c3sccc3n2)n1` [GW869641] here?
A: 75%

Q: For `Cn1ccc2ncnc(Oc3ccc(NC(=O)Nc4cncc(C(F)(F)F)c4)c(Cl)c3)c21`, which “%Inh” value is on record?
A: 0%

Q: Which “%Inh” value does the source give for `OCCn1cc(-c2cnc3nnn(Cc4ccc5ncccc5c4)c3n2)cn1` here?
A: 0%

Q: How did the “%Inh” value turn out when `C[C@@H]1CNc2c(sc3ccc4nc(-c5ccc(O)cc5)ccc4c23)C(=O)N1` was run?
A: 23%

Q: With `FC(F)(F)c1cc(Br)cc(Nc2nccc(-c3cnn4ncccc34)n2)c1` [GW810578] as the molecule, how does the “%Inh” value read?
A: 89%

Q: How did the “%Inh” value turn out when `NC(=O)Nc1sc(-c2ccc(F)cc2)cc1C(N)=O` [GW789449] was run?
A: 100%

Q: How did the “%Inh” value turn out when `c1ccc(Oc2ccc(Nc3ccnc4ccc(-c5ccccn5)cc34)cc2)cc1` [GW407034] was run?
A: 15%

Q: `CCn1c(-c2nonc2N)nc2cncc(CNC3CCNCC3)c21.Cl` [SB-747651] was tested. Which “%Inh” value did it give?
A: 47%

Q: How did the “%Inh” value turn out when `CN(c1ccccc1CNc1nc(Nc2ccc3c(c2)CC(=O)N3)ncc1C(F)(F)F)S(C)(=O)=O` was run?
A: 0%

Q: For `Cc1ccc(C(=O)Nc2ccc(Oc3ccc4nc(NC(=O)C5CC5)cn4c3)c(F)c2)c(=O)n1-c1ccccc1`, which “%Inh” value is on record?
A: 0%

Q: How did the “%Inh” value turn out when `C[C@@H](Oc1cc(-n2cnc3ccc(-c4ccncc4)cc32)sc1C(N)=O)c1ccccc1Cl` [GSK483724] was run?
A: 42%

system: TYRO3; conditions: concentration: 1 μM,replicates: in singlicate; n = 1

Q: `CS(=O)(=O)Nc1ccc(-c2ccnc3[nH]ccc23)cc1` [GSK993273] was tested. Which “%Inh” value did it give?
A: 0%

Q: With `O=C(NCC1CC1)c1ccc(-c2cc(C(=O)NC3CC3)ccc2F)cc1` [GW810445] as the molecule, how does the “%Inh” value read?
A: 0%

Q: How did the “%Inh” value turn out when `Cc1cccc2c(-c3ccncc3)c(-c3ccc(F)cc3)nn12.Cl` [GW461487] was run?
A: 0%

Q: `Cn1ccc2ncnc(Oc3ccc(NC(=O)Nc4cnn(C(C)(C)C)c4)c(Cl)c3)c21` was tested. Which “%Inh” value did it give?
A: 0%

Q: How did the “%Inh” value turn out when `Cn1cc(-c2cccc3c(N)c(C(N)=O)nnc23)cn1` was run?
A: 0%

Q: Which “%Inh” value does the source give for `C[C@@H]1CCN(C(=O)N2CCCC2)C[C@@H]1N(C)c1ncnc2[nH]ccc12` here?
A: 0%

Q: With `Cl.Nc1n[nH]c2cc(-c3ccccn3)ccc12` [GSK2189892] as the molecule, how does the “%Inh” value read?
A: 0%

Q: With `Cl.c1ccc(Oc2ccc(Nc3ccnc4cc(-c5ccc(CN6CCNCC6)o5)ccc34)cc2)nc1` [GW567142] as the molecule, how does the “%Inh” value read?
A: 0%

Q: With `CCNCC(Cc1ccccc1)NC(=O)c1cc(Br)c(-c2ccnc3[nH]ccc23)s1.Cl.Cl` (centres unmarked) [GSK1383280] as the molecule, how does the “%Inh” value read?
A: 0%

Q: For `Cc1ccc(Nc2ccnc(Nc3ccc4c(c3)CS(=O)(=O)C4)n2)cc1O.Cl` [GW579362], which “%Inh” value is on record?
A: 79%

Q: `COc1cccc(C2=C(Nc3cccc(Cl)c3)C(=O)NC2=O)c1` [SB-341556] was tested. Which “%Inh” value did it give?
A: 21%

Q: `CCN1CCN(CCCC(=O)Nc2n[nH]c3nc(-c4ccc(O)cc4)c(Br)cc23)CC1` [SB-731579] was tested. Which “%Inh” value did it give?
A: 0%

Q: `CSc1nccc(-c2c(-c3ccc(F)cc3)ncn2CCCN2CCOCC2)n1.Cl` [SB-217146] was tested. Which “%Inh” value did it give?
A: 0%

Q: `COc1cc2nccc(Nc3ccc(Oc4ccccc4)cc3)c2cc1OC.Cl` [GI261656] was tested. Which “%Inh” value did it give?
A: 0%

Q: With `CS(=O)c1ccc(-c2coc3ccc(-c4n[nH]c(=O)o4)cc23)cc1` (centres unmarked) as the molecule, how does the “%Inh” value read?
A: 0%

Q: `Cn1ccc2ncnc(Oc3ccc(NC(=O)Nc4ccnc(C(F)(F)F)c4)c(Cl)c3)c21` was tested. Which “%Inh” value did it give?
A: 0%

Q: How did the “%Inh” value turn out when `CN1CCN(CCCNc2nccc(-c3c(-c4ccc(F)cc4)nn4cc(C(N)=O)ccc34)n2)CC1` [GW622475] was run?
A: 0%

Q: Which “%Inh” value does the source give for `O=C(NOCC1CC1)c1cc(Br)c(F)c(F)c1Nc1ccc(I)cc1Cl` here?
A: 0%

Q: `COc1cccc(CNC(=O)NC2CCN(c3ccnc(Nc4cc(OC)c(OC)c(OC)c4)n3)C2)c1` (centres unmarked) [GSK1379765] was tested. Which “%Inh” value did it give?
A: 0%

Q: `COc1cc(Nc2nccc(N3CCC(NC(=O)c4cccc(C#N)c4)C3)n2)cc(OC)c1OC` (centres unmarked) [GSK1379751] was tested. Which “%Inh” value did it give?
A: 0%

Q: For `COC(=O)c1cccc(NC(=O)NC2CCN(c3ccnc(NCc4ccc(F)cc4)n3)CC2)c1` [GSK1379860], which “%Inh” value is on record?
A: 17%

Q: Which “%Inh” value does the source give for `Cn1ccc2ncnc(Oc3ccc(NC(=O)Nc4cc(C(C)(C)C)on4)c(Cl)c3)c21` here?
A: 28%

Q: For `O=C1NCCc2[nH]c(-c3ccncc3)cc21`, which “%Inh” value is on record?
A: 0%

Q: Which “%Inh” value does the source give for `Nc1nccc(-c2ccc3c(N)n[nH]c3c2)n1` [GSK1034945] here?
A: 0%

Q: With `CC(=O)Nc1ccc(-c2cc3ncnc(SCC(=O)O)c3s2)cc1` as the molecule, how does the “%Inh” value read?
A: 0%

Q: For `NC(=O)c1ccc(-c2cc3ncnc(SCC(=O)O)c3s2)cc1`, which “%Inh” value is on record?
A: 0%

Q: `Cc1cccc(-c2nc(Nc3ccncc3)c3sccc3n2)n1` [GW869641] was tested. Which “%Inh” value did it give?
A: 0%

Q: How did the “%Inh” value turn out when `Cn1ccc2ncnc(Oc3ccc(NC(=O)Nc4cncc(C(F)(F)F)c4)c(Cl)c3)c21` was run?
A: 0%

Q: With `OCCn1cc(-c2cnc3nnn(Cc4ccc5ncccc5c4)c3n2)cn1` as the molecule, how does the “%Inh” value read?
A: 0%

Q: How did the “%Inh” value turn out when `C[C@@H]1CNc2c(sc3ccc4nc(-c5ccc(O)cc5)ccc4c23)C(=O)N1` was run?
A: 0%

Q: `FC(F)(F)c1cc(Br)cc(Nc2nccc(-c3cnn4ncccc34)n2)c1` [GW810578] was tested. Which “%Inh” value did it give?
A: 0%

Q: `NC(=O)Nc1sc(-c2ccc(F)cc2)cc1C(N)=O` [GW789449] was tested. Which “%Inh” value did it give?
A: 16%

Q: With `c1ccc(Oc2ccc(Nc3ccnc4ccc(-c5ccccn5)cc34)cc2)cc1` [GW407034] as the molecule, how does the “%Inh” value read?
A: 0%

Q: Which “%Inh” value does the source give for `CCn1c(-c2nonc2N)nc2cncc(CNC3CCNCC3)c21.Cl` [SB-747651] here?
A: 0%

Q: `CN(c1ccccc1CNc1nc(Nc2ccc3c(c2)CC(=O)N3)ncc1C(F)(F)F)S(C)(=O)=O` was tested. Which “%Inh” value did it give?
A: 0%

Q: For `Cc1ccc(C(=O)Nc2ccc(Oc3ccc4nc(NC(=O)C5CC5)cn4c3)c(F)c2)c(=O)n1-c1ccccc1`, which “%Inh” value is on record?
A: 81%

Q: For `C[C@@H](Oc1cc(-n2cnc3ccc(-c4ccncc4)cc32)sc1C(N)=O)c1ccccc1Cl` [GSK483724], which “%Inh” value is on record?
A: 0%
